# Screening data: PubChem BioAssay, National Center for Advancing Translational Sciences (NCATS)
# SARS PLpro yeast – qHTS of Yeast-based Assay for SARS-CoV PLP; S. cerevisiae expressing SARS-CoV PLpro, growth rescue; Potency, µM (highest dose often 32.9 µM), for the others: at the highest dose activity, positive = growth rescue, actives largely listed as activators; 330,000 compounds, 0.19% hits; AID 485353, 2010; calls by dose curve; also: potency is read from the fitted curve at half-maximal effect; 0% is about no effect; nearly all actives have a fitted effect of over 55% in size
# Pf growth 96h – Primary qHTS for delayed death inhibitors of the malarial parasite plastid, 96 hour incubation | P. falciparum luciferase reporter growth, 96 h | Potency, µM (series often up to 28.7 µM), without a hit: at the highest dose activity change, negative = inhibition, usual class: inhibitors | 320,000 compounds, 6.9% hits; also: potency is read from the fitted curve at half-maximal effect; % is scaled to controls: 0 for no effect and ±100 for the full control effect
#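 Parasite growth measured via integrated firefly luciferase reporter in P. falciparum. Infected erythrocytes at 2% hematocrit, 0.05% parasitemia final were treated 96 hours at 37 C under 5% CO2, and luminescence was read.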
# AMA1 RON2 block – qHTS for Inhibitors of AMA1-RON; Towards Development of Antimalarial Drug Lead: Primary Screen; Plasmodium falciparum AMA1 (3D7) - RON2 peptide interaction; AlphaScreen AMA1-biotinylated RON2 peptide binding; Potency, µM (titrated, usually from 58.2 µM), for inactives: top-dose activity change, negative = inhibition, actives largely listed as inhibitors; 360,000 compounds, 0.2% hits; AID 720542, 2013;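 also: potency is read from the fitted curve at half-maximal effect; 0% = vehicle wells and -100% = peptide control; nearly all actives have a fitted effect of over 45% in size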
#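 AMA1 (3D7) with his tag at 25 nM final met compounds first, then biotinylated RON2 peptide at 25 nM; detection used donor plus acceptor beads, 10 µg/mL apiece, read by AlphaScreen after 30 min at room temperature.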
# Shiga toxin inh – A qHTS for Small Molecule Inhibitors of Shiga Toxin | Vero cells, Shiga toxin protein synthesis inhibition reporter | inhibition, % at 38.7 µM | 290,000 compounds, 9.2% hits | AID 2315, 2010; in the data active = inhibition mostly above about 28%, no sharp cut-off; inactive = mostly below about 43%; also: 0% is about no effect
# Cycloheximide cs – Cycloheximide Counterscreen for Small Molecule Inhibitors of Shiga Toxin; cell reporter, cycloheximide protein synthesis inhibition counterscreen; max response, %; 300,000 compounds, 12% hits; in the data active = max response mostly above about 13%, no sharp cut-off; inactive = mostly below about 14%; also: read at 38.3 µM for the half of the compounds with a filed dose; 0% is about no effect
# Pf growth 48h – Primary qHTS for delayed death inhibitors of the malarial parasite plastid, 48 hour incubation; P. falciparum luciferase growth in erythrocytes, 48 h; Potency, µM (highest dose often 28.7 µM), inactives show at the top dose activity change, negative = inhibition, hits mostly inhibitors; 310,000 compounds, 5.9% hits; AID 504832, 2011; also: potency is read from the fitted curve at half-maximal effect; % is scaled to controls: 0 for no effect and ±100 for the full control effect
#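 Luciferase-expressing P. falciparum in infected erythrocytes (2% hematocrit, 0.1% parasitemia final) in RPMI 1640/0.5% Albumax were exposed to compound for 48 hours at 37 C, 5% CO2; growth read as luminescence.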
# An asterisk follows results filed as active; ? = inconclusive; · = no result shown; [ ] = dose if it differs, or a comment. In the library only some 19% were active in any assay of this set; here they are far more common. Unless noted, calls follow the shape of the dose curve; as a rule, active = well fitted curve in the direction sought with a large enough effect; inconclusive = small, poorly fitted or top-dose-only effect, or another doubt; inactive = no such curve, though single readings can be large; an effect the other way counts as inactive or inconclusive.
SMILES,SARS PLpro yeast,Pf growth 96h,AMA1 RON2 block,Shiga toxin inh,Cycloheximide cs,Pf growth 48h
COCc1ccc(CN2CCCCC2C(=O)Nc2ccc(Oc3ccccc3)nc2)o1 (stereo unspecified),-4%,?,1%,13,8,?
COC(=O)C1=C(c2ccccc2OCc2ccccc2)C[C@@H]2CC[C@H]1N2C(=O)NCc1ccc(C(C)(C)C)cc1,2%,?,-9%,·,·,6.6µM*
CSc1ccc(CN2CCC(CO)(Cc3ccc(Cl)cc3)CC2)cc1,1%,?,-4%,17,-2,0%
Cc1ccc2c(C)c(C(=O)N3CCN(Cc4ccc5c(c4)OCO5)CC3)oc2c1C,-5%,?,-24%,75*,32*,?
COC(=O)C1=C(c2ccc(F)cc2F)C[C@@H]2CC[C@H]1N2C(=O)NCCO,-7%,37%,2%,·,·,22%
CCNC(=O)NC(=O)C(C)OC(=O)c1cccn1C (stereo unspecified),0%,79%,6%,-2,-1,10µM*
O=C(c1noc2c1CCCC2)N1CCN(c2ccccc2)CC1,2%,96%,0%,83,21*,10%
CCCC(=O)Nc1cccc(NC(=O)c2cccc([N+](=O)[O-])c2C)c1,6%,19%,-1%,10,-2,-8%
COc1ccc(C(=O)NCCOc2ccccc2Cl)c(OC)c1OC,2%,7%,13%,99*,54*,101%
OCCN1CCN(Cc2ccc3ccccc3c2)CC1,4%,4%,?,·,3,-1%
Cc1ccc(C(=O)COC(=O)CN2C(=O)C3C4CCC(C4)C3C2=O)cc1C (stereo unspecified),0%,17%,-17%,7,12*,9%
O=C(COC(=O)c1ccc(O)cc1)Nc1ccccc1[N+](=O)[O-],0%,15%,-3%,-4,13,30%
CCOc1cc(S(=O)(=O)NCCc2cccc(C)c2)c(OCC)cc1-n1cnnn1,-3%,6.6µM*,4%,-5,5,9.3µM*
CCn1c(SCCC(=O)Nc2ccccc2)nnc1-c1ccc(OC)cc1,1%,·,9%,39,2,-15%
COc1cccc(-c2noc(-c3ccc(Cl)nc3)n2)c1,0%,108%,-13%,83*,30*,0%
CCc1ccc(CN(C)C(=O)CCc2nnc(CCc3cccc(OC)c3)o2)nc1,-1%,10%,61%,28,-2,?
CC/C=C(\NC(C)=O)c1ccccc1,1%,-9%,0%,·,·,16%
O=C1CC(c2ccco2)=Nc2ccccc2N1,7%,0%[5.75 µM],-7%,4,11*,20%
O=C1C2CC=CCC2C(=O)N1c1ccc(Cc2ccncc2)cc1 (stereo unspecified),2%,31%,5%,-3,4,12%
O=c1[nH]c(C2CCCN(S(=O)(=O)c3cccc(F)c3)C2)nc2c1nnn2Cc1ccccc1 (stereo unspecified),3%,?,-2%,-17,-2,7.4µM*
Cc1cc2nncn2c(Cc2ccccc2)n1,6%,?,-4%,-13,-4,-7%
Cc1onc(-c2c(F)cccc2Cl)c1C(=O)Nc1nnc(C(F)(F)F)s1,-11%,10µM*,-2%,8,-3,33%
CC(NC(=O)c1ccc(Br)s1)c1ccncc1 (stereo unspecified),-1%,33%,-3%,16,-1,-27%
O=C(NCc1ccc2c(c1)OCO2)C(C(=O)c1ccccc1)n1cc(Cl)ccc1=O (stereo unspecified),13%,47%,3%,-9,-5,-6%
COc1ccccc1NC(=O)N(Cc1ccco1)Cc1cc2c(C)ccc(C)c2[nH]c1=O,12%,28%,17%,-3,-3,?
SMILES,SARS PLpro yeast,Pf growth 96h,AMA1 RON2 block,Shiga toxin inh,Cycloheximide cs,Pf growth 48h
Cc1cccc(/C=C/c2onc(C)c2S(=O)(=O)N2CCC(C(=O)N3CCCCC3)CC2)c1,-2%,?,-7%,-5,-2,9.3µM*
CC1CCCN(C(=O)COc2ccc3c(c2)OCO3)C1 (stereo unspecified),-1%,62%,-13%,64*,48*,42%
Cc1cccc(COCC(Cc2ccccc2)N2CCN(C(=O)c3cccc(C)c3)CCC2=O)c1 (stereo unspecified),6%,?,4%,-11,-2,13µM*
Cn1c(=O)n(CC(=O)N2CCN(c3nnc(-c4ccccc4)c4ccccc34)CC2)c2ccccc21,-13%,13µM*,7%,-10,-3,17%
CCn1c(=O)[nH]c2cc(C(=O)Nc3cc(C)cc(C)c3)ccc2c1=O,-2%,30%,-19%,-17,-5,4.7µM*
COc1ccc(CN2CC(C(=O)N3CC(C)CC(C)C3)CC2=O)cc1 (stereo unspecified),1%,3.7µM*,-7%,5,5,28%
COc1ccc(OC)c(CNC(=O)CCc2cn(C)c3ccccc23)c1,0%,3.7µM*,0%,-7,-2,8%
Cc1cc(OCCCCNC(C)C)cc(C(C)C)c1,-10%,6.6µM*,-27%,-11,-5,?
O=C(O)/C=C/C(=O)Nc1ccc(-c2ccccc2)cc1,-5%,-2%,-1%,92*,45*,6%
CCc1ccc(-c2nc(CS(=O)CC(=O)NCCN3CCCCCC3)c(C)o2)cc1 (stereo unspecified),0%,-5%,4%,22,27*,13%
CN1C(=O)C2(N=c3ccccc3=N2)c2ccccc21,-10%,9%,-18%,-1,-2,20%
CC(C)C[C@H](NC(=O)CNC(=O)[C@H](C)NC(=O)[C@H](CC(C)C)NC(=O)[C@H](CCCNC(=N)N)NC(=O)[C@H](Cc1cnc[nH]1)NC(=O)[C@@H](NC(=O)[C@@H](NC(=O)[C@@H]1CSSC[C@H](NC(=O)[C@@H](N)CO)C(=O)N[C@@H](CC(N)=O)C(=O)N[C@@H]([C@@H](C)O)C(=O)N[C@@H](C)C(=O)N[C@@H]([C@@H](C)O)C(=O)N1)C(C)C)[C@@H](C)O)C(=O)N[C@@H](CC(C)C)C(=O)N[C@@H](CO)C(=O)N[C@@H](CCCNC(=N)N)C(=O)N[C@@H](CO)C(=O)NCC(=O)NCC(=O)N[C@H](C(=O)N[C@H](C(=O)N[C@@H](CCCCN)C(=O)N[C@@H](CC(=O)O)C(=O)N[C@@H](CC(N)=O)C(=O)N[C@@H](Cc1ccccc1)C(=O)N[C@H](C(=O)N1CCC[C@H]1C(=O)N[C@H](C(=O)N[C@@H](CC(N)=O)C(=O)N[C@H](C(=O)NCC(=O)N[C@@H](CO)C(=O)N[C@@H](CCCCN)C(=O)N[C@@H](C)C(=O)N[C@@H](Cc1ccccc1)C(N)=O)C(C)C)[C@@H](C)O)C(C)C)C(C)C)C(C)C,·,·,·,-8,-5,·
COc1cccc(N2C(=O)CN(Cc3ccc(OC)c(OC)c3)C2=S)c1,-3%,?,-7%,-13,5,1.5µM*
CCOC(=O)N1CCc2c(sc3c2c(=O)n(Cc2ccccc2)c(=O)n3CC(=O)NCC2CCCO2)C1 (stereo unspecified),-2%,?,-7%,3,-3,5.9µM*
O=C(COc1ccc([N+](=O)[O-])cc1)N1CCN(c2nnc(-c3ccccc3)c3ccccc23)CC1,-1%,13%,-9%,4,-3,8%
N#Cc1c(-c2ccccc2)nc(SCC(=O)N(c2ccccc2)c2ccccc2)[nH]c1=O,24%,13µM*,24%,-8,-4,8%
CCOC(=O)C1CCN(C(=O)c2cccnc2Cl)CC1,0%,58%,-4%,-9,-2,43%
COC(=O)C1=C(c2cccc(OCc3ccccc3)c2)C[C@@H]2CC[C@H]1N2C(=O)NCCOc1ccccc1,1%,?,-6%,·,·,9.3µM*
CCCc1ccc2oc(C(=O)N(C)Cc3nccs3)c(C)c2c1,-1%,?,18%,117*,56*,-18%
O=C(Nc1ccc(F)cc1)Nc1nnc(-c2ccccc2)o1,0%,16%,16%,-10,-1,7%
Cc1cc(C)n2nc(C(=O)OCC(=O)NCc3ccc(F)cc3)nc2n1,-1%,·,-1%,·,·,·
